# Measurements from PubChem BioAssay.
# “And” between values parts separate entries of the source, which are not always exact repeats. Equal values may be shown once. The source made the active and inactive calls. Rule as the data show it, unless noted: active = parasite load remaining mostly below about 12% (no sharp cut-off); inactive = mostly above about 10%.
# What was measured:
# [1] = compounds altering viability of human ES cells (AID 493140; call rule not given here;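 also: cells exposed to compounds for four days before counting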); conditions: human embryonic stem cell survival screen; stronger effect = higher value
# [2] = P. berghei load reduction in hepatocytes – cell-based, HepG2, luciferase luminescence, HepG2 viability, primary screen (AID 624349);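 also: 100% = mean of DMSO negative control wells on the same plate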; conditions: P. berghei liver stage in HepG2, luciferase luminescence, concentration not given here; parasite load remaining: stronger effect = lower value; viability: measured here: HepG2 viability without parasites
# [3] = Wnt pathway potentiators raising nuclear beta-catenin – imaging, WNT3A-conditioned medium, mouse C2C12, NPC library, primary screen (AID 1117326; in the data active = nuclear beta-catenin stimulation mostly above about 4.2%, no sharp cut-off; inactive = mostly below about 10%); conditions: stronger effect = higher value
# [4] = stimulators of insulin release from INS-1E, primary screen, cell-based, 5 mM glucose, NPC library (AID 1117329;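 active = compound raises insulin release from rat beta cells at 5 mM glucose, no numeric limit stated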); conditions: rat INS-1E insulin secretion, at 10 µM, stronger effect = higher value
# [5] = growth inhibition of GSK3B-pretreated HCT116 cells – cell-based, CellTiter-Glo, 0.2 to 20 µM (AID 1117336;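 active = compounds lowering colon cancer cell viability after pretreatment blocking the GSK3B kinase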); conditions: HCT116 viability after GSK3B inhibitor, at 20 µM, stronger effect = higher value
# [6] = inhibition of endothelial tube formation, primary screen, imaging, VEGF stimulated, CD31 staining, tube area, NPC library (AID 1117340;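 active = compound that reduces growth-factor-driven endothelial tube area in a mixed cell culture, no cutoff stated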); conditions: VEGF-stimulated ADSC/ECFC co-culture, at 10 µM, stronger effect = higher value
# [7] = GLP1 release stimulators, primary, NCI-H716, NPC library (AID 1117341;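 active = compound raises GLP1 secretion from the human gut endocrine cells, with no numeric limit stated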); conditions: NCI-H716 cells, at 10 µM, stronger effect = higher value
# [8] = HCT116 colon cancer cell growth inhibition, primary screen, CellTiter-Glo luminescence, NPC library (AID 1117342;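 active = compounds that lower survival of HCT116 colon cancer cells in the luminescence readout, no numeric limit stated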); conditions: at 20 µM (top of the series)
# [9] = reduced SW480 viability measured with CellTiter-Glo, NPC library, primary (AID 1117343;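 active = compounds that lower viability of the colon cancer cells in the luminescence readout, with no numeric limit stated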); conditions: CellTiter-Glo luminescence; at 20 µM (top of the series) unless noted
# [10] = NPC library primary testing for decreased DLD-1 cell viability via CellTiter-Glo (AID 1117346;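 active = compounds that lower survival of DLD-1 colon cancer cells in the luminescence readout, no cutoff given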); conditions: DLD-1 viability, CellTiter-Glo luminescence; at 20 µM (top of the series)
# [11] = EMT-state selective cytotoxicity in co-culture – imaging, PC-3E GFP, TEM4-18 mCherry, primary screen (AID 1345086;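 active = compounds killing one labelled cell type while sparing the other, by normalised counts and ratio limits, not self-fluorescent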;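 as to all read-outs here: cells exposed to compound for 72 h before imaging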;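 as to red/green cell ratio (normalised): normalised mesenchymal count divided by normalised epithelial count so high means epithelial killing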); conditions: PC-3E GFP / TEM4-18 mCherry co-culture, imaging cell counts, at 1 µM; for red/green cell ratio (normalised): actives lie on both sides, counts scaled to control wells, 1 = unselective
# [12] = viability loss with induced miR-34 in A549 – imaging, A549 dox-inducible miR-34, nuclei and caspase counts, primary screen (AID 1347080;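 active = compounds whose cell count with miR-34 switched on is under 0.7 times the count with it off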); conditions: A549 miR-34 inducible, Hoechst nuclei count, 48 h
# [13] = MELAS cybrid and Rieske KO viability enhancers – cell-based, MELAS cybrids, Rieske KO mouse fibroblasts, CellTiter-Glo, primary screen (AID 1508586;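 active = mean z-score across replicates of 1.96 or higher in either the MELAS or the Rieske mutant cell line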;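 also: z relative to plate mean and SD of compound and empty wells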); conditions: low glucose
# [14] = target: NAD(+) hydrolase SARM1 (Homo sapiens) (UniProt Q6SZW1); test: blocking NAD cleavage by SARM1 SAM-TIR – cell lysate, NAD-Glo luminescence (AID 1508614;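 active = compound whose remaining NAD level is above about 45 nM, limit read from the data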;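 also: higher remaining NAD means stronger inhibition of SARM1 NADase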); conditions: SAM-TIR HEK293T lysate NADase, at 1 µM, stronger effect = higher value
# NAD(+) hydrolase SARM1 (Homo sapiens), sequence (Q6SZW1 whole entry, looked up): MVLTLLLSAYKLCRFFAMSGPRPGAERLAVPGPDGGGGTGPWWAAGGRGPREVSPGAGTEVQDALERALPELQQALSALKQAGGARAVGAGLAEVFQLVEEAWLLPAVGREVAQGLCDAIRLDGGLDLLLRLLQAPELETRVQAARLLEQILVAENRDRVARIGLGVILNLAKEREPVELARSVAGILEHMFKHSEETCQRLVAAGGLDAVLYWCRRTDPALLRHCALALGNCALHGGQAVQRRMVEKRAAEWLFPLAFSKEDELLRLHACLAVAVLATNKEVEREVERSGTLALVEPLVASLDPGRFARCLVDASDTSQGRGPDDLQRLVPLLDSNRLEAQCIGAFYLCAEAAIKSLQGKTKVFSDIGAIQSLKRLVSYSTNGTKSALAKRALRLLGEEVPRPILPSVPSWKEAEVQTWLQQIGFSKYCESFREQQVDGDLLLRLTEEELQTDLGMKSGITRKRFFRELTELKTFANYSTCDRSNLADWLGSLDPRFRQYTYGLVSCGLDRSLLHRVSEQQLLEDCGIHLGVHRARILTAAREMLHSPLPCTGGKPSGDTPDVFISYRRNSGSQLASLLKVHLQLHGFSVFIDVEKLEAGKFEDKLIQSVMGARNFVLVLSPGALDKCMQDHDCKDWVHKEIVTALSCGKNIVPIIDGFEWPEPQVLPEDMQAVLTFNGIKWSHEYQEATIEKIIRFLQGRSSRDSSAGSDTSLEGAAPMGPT
# [15] = measured here: epithelial PC-3E GFP cell survival
# [16] = measured here: mesenchymal TEM4-18 mCherry cell survival
# [17] = stronger effect = lower value, cell number ratio, induced over uninduced
# [18] = measured here: relative caspase fold change +Dox/-Dox
# [19] = measured here: total cells with miR-34 induction, stronger effect = lower value
# [20] = measured here: total cells without miR-34 induction
# [21] = MELAS cybrid survival, CellTiter-Glo 48 h, stronger effect = higher value
# [22] = Rieske KO mouse fibroblast survival, CellTiter-Glo 72 h
smiles,measurement,setting,value
CCCCCCCCCCCCCCCC[N+](C)(C)CCN(Cc1ccc(OC)cc1)c1ncccn1,survival,[1],0.417 (inactive)
same,parasite load remaining,[2],24.3% (inactive)
same,viability,[2],77.4%
same,nuclear beta-catenin stimulation,[3]; at 10 µM,-5.4% (inactive)
same,nuclear beta-catenin stimulation,"[3]; stimulation, at 2 µM",0%
same,insulin secretion stimulation,[4],2.9% (inactive)
same,viability decrease,[5],100% (active)
same,tube area decrease,[6],110% (active)
same,GLP1 secretion stimulation,[7],79.6% (active)
same,inhibition of viability,[8],101% (active)
same,viability decrease (inhibition),[9],120% (active)
same,viability decrease (inhibition),[10],103% (active)
same,red/green cell ratio (normalised),[11],0.95 (inactive)
same,normalised cell number,[11]; [15],1.06
same,normalised cell number,[11]; [16],1
same,fold change,[12]; [17],0.797 (inactive)
same,fold change,[12]; [18],1.23
same,cell count,[12]; [19],4700
same,cell count,[12]; [20],5900
same,z-score,[13]; [21],-2.42 (inactive)
same,z-score,[13]; [22],1.31
same,remaining NAD,[14],10 nM (inactive)
O=C(Nc1ccccc1)OCC(CN1CCCCC1)OC(=O)Nc1ccccc1 (configuration not stated),survival,[1],16 (inactive)
same,parasite load remaining,[2],59.3% (inactive) and 41.7% (inactive) and 36.2% (inactive)
same,viability,[2],79.1% and 91.5% and 107%
same,nuclear beta-catenin stimulation,[3]; at 10 µM,-0.9% (inactive)
same,nuclear beta-catenin stimulation,"[3]; stimulation, at 2 µM",-0.9%
same,insulin secretion stimulation,[4],14.9% (inactive)
same,viability decrease,[5],36.4% (inactive)
same,tube area decrease,[6],1.6% (inactive)
same,GLP1 secretion stimulation,[7],-0.5% (inactive)
same,inhibition of viability,[8],75.7% (active)
same,viability decrease (inhibition),[9],65.2% (active)
same,viability decrease (inhibition),[10],32.3% (inactive)
same,red/green cell ratio (normalised),[11],0.79 (inactive)
same,normalised cell number,[11]; [15],1.18
same,normalised cell number,[11]; [16],0.92
same,fold change,[12]; [17],0.99 (inactive) and 0.916 (inactive)
same,fold change,[12]; [18],1.08 and 5.69
same,cell count,[12]; [19],8030 and 11400
same,cell count,[12]; [20],8110 and 12500
same,z-score,[13]; [21],0.475 (inactive)
same,z-score,[13]; [22],-0.0131
same,remaining NAD,[14],10 nM (inactive)
CC[N+](CC)(CC(=O)Nc1c(C)cccc1C)Cc1ccccc1,parasite load remaining,[2],117% (inactive) and 51.1% (inactive)
same,viability,[2],146% and 98%
same,nuclear beta-catenin stimulation,[3]; at 10 µM,-0.3% (inactive)
same,nuclear beta-catenin stimulation,"[3]; stimulation, at 2 µM",6.8%
same,insulin secretion stimulation,[4],-0.4% (inactive)
same,viability decrease,[5],-6.6% (inactive)
same,tube area decrease,[6],-5.6% (inactive)
same,GLP1 secretion stimulation,[7],1.3% (inactive)
same,inhibition of viability,[8],-21.2% (inactive)
same,viability decrease (inhibition),[9],14.9% (inactive)
same,viability decrease (inhibition),[10],-2.15% (inactive)
same,red/green cell ratio (normalised),[11],1.59 (inactive)
same,normalised cell number,[11]; [15],1.01
same,normalised cell number,[11]; [16],1.61
same,fold change,[12]; [17],0.914 (inactive) and 0.932 (inactive)
same,fold change,[12]; [18],0.77 and 5.58
same,cell count,[12]; [19],8020 and 13200
same,cell count,[12]; [20],8770 and 14200
same,z-score,[13]; [21],-0.589 (inactive)
same,z-score,[13]; [22],-0.906
same,remaining NAD,[14],10 nM (inactive)
Oc1c(I)cc(Cl)c2cccnc12,survival,[1],4.42 (inactive)
same,parasite load remaining,[2],11.3% (inactive) and 21.8% (inactive)
same,viability,[2],89.4% and 95.4%
same,nuclear beta-catenin stimulation,[3]; at 10 µM,55.7% (active)
same,nuclear beta-catenin stimulation,"[3]; stimulation, at 2 µM",6%
same,insulin secretion stimulation,[4],-0.1% (inactive)
same,viability decrease,[5],82% (active)
same,tube area decrease,[6],110% (active)
same,GLP1 secretion stimulation,[7],-5% (inactive)
same,inhibition of viability,[8],81.2% (active)
same,viability decrease (inhibition),[9],127% (active)
same,viability decrease (inhibition),[10],97.8% (active)
same,red/green cell ratio (normalised),[11],1 (inactive)
same,normalised cell number,[11]; [15],0.99
same,normalised cell number,[11]; [16],0.99
same,fold change,[12]; [17],1.06 (inactive) and 0.786 (inactive)
same,fold change,[12]; [18],0.681 and 1.8
same,cell count,[12]; [19],5310 and 5470
same,cell count,[12]; [20],5010 and 6960
same,z-score,[13]; [21],0.113 (inactive)
same,z-score,[13]; [22],-0.741
same,remaining NAD,[14],10 nM (inactive)
